In PubChem BioAssay (Tox21):
Records with an inconclusive call do not appear. Activity calls are given as the source filed them. Calls come from the whole dose curve; as a rule, active = well fitted curve in the direction sought with a large enough effect in the repeat runs; inconclusive = weak or mixed curves; inactive = no such curve, though single readings can be large; an effect the other way counts as inactive or inconclusive.

How the values were obtained:
[1] = A CellTox Green Cytotoxicity Assay to monitor cytotoxicity in HEK293 cells - 24 hour (AID 1224875); note: series mostly up to about 77 µM; nearly all actives have a fitted effect of over 45% in size
Procedure, shortened: (§1)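 Tox21 screen in HEK293: membrane-impermeant cyanine dye fluoresces on binding dead-cell DNA; compound pinned 5 h post-seeding, plates held at 37 C, signal read repeatedly through 40 h.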

[2] = A CellTox Green Cytotoxicity Assay to monitor cytotoxicity in HepG2 cells - 16 hour (AID 1224876); note: nearly all actives have a fitted effect of over 45% in size
Procedure, shortened: (§2)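 Measurements at 0, 8, 16, 24, 32 and 40 h of treatment captured CellTox Green fluorescence in HepG2 cells that had been co-plated with reagent and preincubated 5 h at 37 C/5% CO2.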

[3] = qHTS RealTime-Glo MT Cell Viability Assay in HepG2 cells - 32 hour (AID 1224877); note: nearly all actives have a fitted effect of over 55% in size
Procedure, shortened: (§3)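 Compound treatment began 5 h after plating HepG2 cells (600/well) with NanoLuc luciferase and prosubstrate. Plates stayed at 37 C for 40 h; luminescence was captured at six time points, 0 h through 40 h.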

[4] = A CellTox Green Cytotoxicity Assay to monitor cytotoxicity in HepG2 cells - 24 hour (AID 1224878); note: nearly all actives have a fitted effect of over 45% in size
Procedure, shortened: as §2

[5] = A CellTox Green Cytotoxicity Assay to monitor cytotoxicity in HepG2 cells - 40 hour (AID 1224879); note: nearly all actives have a fitted effect of over 40% in size
Procedure, shortened: as §2

[6] = qHTS RealTime-Glo MT Cell Viability Assay in HEK293 cells - 0 hour (AID 1224880); note: top concentration of the series differs between compounds; nearly all actives have a fitted effect of over 45% in size
Procedure, shortened: (§4)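 HEK293 + NanoLuc + prosubstrate, 600 cells/well; 5 h, 37 C/5% CO2; compound 23 nL in DMSO by pintool; 37 C; luminescence read at 0, 8, 16, 24, 32 and 40 h time points.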

[7] = A CellTox Green Cytotoxicity Assay to monitor cytotoxicity in HEK293 cells - 32 hour (AID 1224881); note: nearly all actives have a fitted effect of over 40% in size
Procedure, shortened: as §1

[8] = A CellTox Green Cytotoxicity Assay to monitor cytotoxicity in HepG2 cells - 0 hour (AID 1224882); note: nearly all actives have a fitted effect of over 35% in size
Procedure, shortened: as §2

[9] = A CellTox Green Cytotoxicity Assay to monitor cytotoxicity in HepG2 cells - 32 hour (AID 1224883); note: nearly all actives have a fitted effect of over 50% in size
Procedure, shortened: as §2

[10] = A CellTox Green Cytotoxicity Assay to monitor cytotoxicity in HEK293 cells - 8 hour (AID 1224884); note: nearly all actives have a fitted effect of over 35% in size
Procedure, shortened: as §1

[11] = qHTS RealTime-Glo MT Cell Viability Assay in HepG2 cells - 16 hour (AID 1224885); note: nearly all actives have a fitted effect of over 50% in size
Procedure, shortened: as §3

[12] = qHTS RealTime-Glo MT Cell Viability Assay in HEK293 cells - 24 hour (AID 1224886); note: top concentration of the series differs between compounds; nearly all actives have a fitted effect of over 50% in size
Procedure, shortened: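 Quantitative high-throughput screen of the Tox21 10K library in HEK293: cells and RealTime-Glo reagents plated together, compound added at 5 h, luminescence monitored through 40 h at 37 C.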

[13] = qHTS RealTime-Glo MT Cell Viability Assay in HEK293 cells - 8 hour (AID 1224887); note: top concentration of the series differs between compounds; nearly all actives have a fitted effect of over 50% in size
Procedure, shortened: as §4

[14] = A CellTox Green Cytotoxicity Assay to monitor cytotoxicity in HEK293 cells - 16 hour (AID 1224888); note: nearly all actives have a fitted effect of over 35% in size
Procedure, shortened: as §1

[15] = qHTS RealTime-Glo MT Cell Viability Assay in HepG2 cells - 0 hour (AID 1224889); note: nearly all actives have a fitted effect of over 50% in size
Procedure, shortened: as §3

[16] = A CellTox Green Cytotoxicity Assay to monitor cytotoxicity in HepG2 cells - 8 hour (AID 1224890); note: nearly all actives have a fitted effect of over 45% in size
Procedure, shortened: as §2

[17] = qHTS assay to identify small molecule antagonists of the estrogen receptor alpha (ER-alpha) signaling pathway using the BG1 cell line in the presence of 0.1 nM 17-beta-estradiol - cell viability counter screen (AID 1259241); note: nearly all actives have a fitted effect of over 40% in size
Procedure, shortened: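 VM7Luc4E2 cells (endogenous full-length ER-alpha, 4xERE-luciferase), cultured 5 days in charcoal-stripped serum, exposed to compounds with 0.1 nM 17beta-estradiol (final) for 22 hr at 37C. Viability read in same wells as live-cell protease fluorescence after 30 min.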

[18] = qHTS assay to identify small molecule antagonists of the androgen receptor (AR) signaling pathway using the MDA cell line in the presence of 0.5 nM R1881 - cell viability counter screen (AID 1259242); note: nearly all actives have a fitted effect of over 45% in size
Procedure, shortened: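 Concentration-response screen of compounds for toxicity in MDA-kb2 reporter cells: 16 hr at 37C with 0.5 nM R1881, endpoint live-cell protease fluorescence measured in the reporter wells.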

[19] = biological target: Androgen receptor (Homo sapiens) (UniProt P10275); experiment: qHTS assay to identify small molecule antagonists of the androgen receptor (AR) signaling pathway using the MDA cell line in the presence of 0.5 nM R1881 (AID 1259243); note: nearly all actives have a fitted effect of over 50% in size
Procedure, shortened: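 With R1881 held at 0.5 nM (final), compound effects on MMTV-luciferase expression in MDA-kb2 cells were scored by luminescence after a 16 hr, 37C incubation.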

[20] = biological target: Estrogen receptor (Homo sapiens) (UniProt P03372); experiment: qHTS assay to identify small molecule antagonists of the estrogen receptor alpha (ER-alpha) signaling pathway using the BG1 cell line in the presence of 0.1 nM 17-beta-estradiol (AID 1259244); note: nearly all actives have a fitted effect of over 50% in size
Procedure, shortened: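 Compounds were tested against 0.1 nM (final) 17beta-estradiol in VM7Luc4E2 cells, which express full-length ER-alpha and an ERE-luciferase reporter; luminescence was recorded following 22 h exposure.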
% is set by controls: 0 for no effect and ±100 for the full control effect.

Chain of Estrogen receptor (Homo sapiens) (P03372 whole entry, looked up): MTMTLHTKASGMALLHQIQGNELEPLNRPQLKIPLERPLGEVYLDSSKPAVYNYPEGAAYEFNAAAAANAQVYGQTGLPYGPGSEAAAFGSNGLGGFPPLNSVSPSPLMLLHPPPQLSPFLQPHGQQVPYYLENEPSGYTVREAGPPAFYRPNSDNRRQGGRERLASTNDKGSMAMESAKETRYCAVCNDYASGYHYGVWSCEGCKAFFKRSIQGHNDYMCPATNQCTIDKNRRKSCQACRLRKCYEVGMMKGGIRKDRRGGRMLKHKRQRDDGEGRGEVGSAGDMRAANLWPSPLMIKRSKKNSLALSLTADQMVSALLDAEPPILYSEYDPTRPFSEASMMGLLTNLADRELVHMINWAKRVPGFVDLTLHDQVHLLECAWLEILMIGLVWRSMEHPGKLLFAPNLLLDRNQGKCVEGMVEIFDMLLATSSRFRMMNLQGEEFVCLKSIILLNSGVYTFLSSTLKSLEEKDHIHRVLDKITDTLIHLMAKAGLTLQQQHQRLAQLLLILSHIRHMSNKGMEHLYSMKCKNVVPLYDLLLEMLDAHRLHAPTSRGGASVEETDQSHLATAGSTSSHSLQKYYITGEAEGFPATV
Chain of Androgen receptor (Homo sapiens) (P10275 whole entry, looked up): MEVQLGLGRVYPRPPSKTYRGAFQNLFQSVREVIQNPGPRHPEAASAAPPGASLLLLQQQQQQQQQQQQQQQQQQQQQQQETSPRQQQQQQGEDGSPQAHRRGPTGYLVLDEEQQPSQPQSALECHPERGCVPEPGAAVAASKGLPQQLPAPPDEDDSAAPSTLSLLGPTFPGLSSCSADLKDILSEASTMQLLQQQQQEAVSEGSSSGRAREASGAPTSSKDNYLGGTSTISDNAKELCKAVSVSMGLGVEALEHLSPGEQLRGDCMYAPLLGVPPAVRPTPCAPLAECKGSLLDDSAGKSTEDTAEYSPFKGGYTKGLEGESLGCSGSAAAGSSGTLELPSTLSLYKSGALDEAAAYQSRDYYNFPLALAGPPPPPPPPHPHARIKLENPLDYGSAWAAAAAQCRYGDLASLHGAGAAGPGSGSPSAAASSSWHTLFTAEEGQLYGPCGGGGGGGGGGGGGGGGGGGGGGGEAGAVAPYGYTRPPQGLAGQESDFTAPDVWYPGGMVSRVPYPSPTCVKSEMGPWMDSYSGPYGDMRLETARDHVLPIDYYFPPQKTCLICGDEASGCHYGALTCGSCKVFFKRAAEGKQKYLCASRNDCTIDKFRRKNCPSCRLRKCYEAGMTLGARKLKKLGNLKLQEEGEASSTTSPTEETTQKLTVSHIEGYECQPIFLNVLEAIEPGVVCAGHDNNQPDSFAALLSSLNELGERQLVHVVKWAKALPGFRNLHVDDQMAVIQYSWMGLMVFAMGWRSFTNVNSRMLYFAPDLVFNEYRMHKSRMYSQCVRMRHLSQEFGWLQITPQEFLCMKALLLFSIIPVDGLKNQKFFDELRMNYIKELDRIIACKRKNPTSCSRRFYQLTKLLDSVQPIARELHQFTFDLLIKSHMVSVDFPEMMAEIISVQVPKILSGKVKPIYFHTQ

CCC(=O)OC/C=C(\C)CCC=C(C)C
inactive: Potency [1] | Potency [2] | Potency [3] | Potency [4] | Potency [5] | Potency [6] | Potency [7] | Potency [8] | Potency [9] | Potency [10] | Potency [11] | Potency [12] | Potency [13] | Potency [14] | Potency [15] | Potency [16] | Potency [17] | Potency [18] | Potency [19] | Potency [20]

O=[N+]([O-])c1ccc(CO)cc1
inactive: Potency [1] | Potency [2] | Potency [3] | Potency [4] | Potency [5] | Potency [6] | Potency [7] | Potency [8] | Potency [9] | Potency [10] | Potency [11] | Potency [12] | Potency [13] | Potency [14] | Potency [15] | Potency [16] | Potency [17] | Potency [18] | Potency [19] | Potency [20]

CC(=O)CC(N)=O
inactive: Potency [1] | Potency [2] | Potency [3] | Potency [4] | Potency [5] | Potency [6] | Potency [7] | Potency [8] | Potency [9] | Potency [10] | Potency [11] | Potency [12] | Potency [13] | Potency [14] | Potency [15] | Potency [16] | Potency [17] | Potency [18] | Potency [20]

CCCCNc1ccc(NCCCC)c2c1C(=O)c1ccccc1C2=O
inactive: activity change [1] 0.143% [at 15.8 µM, active compounds read high] | cytotoxicity increase [2] -0.637% [at 15.8 µM] | activity change, negative = cytotoxic [3] -3.72% [at 15.8 µM] | cytotoxicity [4] -4.17% [at 15.8 µM] | cytotoxicity increase [5] -3.23% [at 15.8 µM] | activity change, negative = cytotoxicity [6] -4.14% [at 15.8 µM] | cytotoxicity increase [7] -0.0716% [at 15.8 µM] | cytotoxicity [8] 3.56% [at 15.8 µM] | cytotoxicity increase [9] -3.73% [at 15.8 µM] | cytotoxicity increase [10] 1.22% [at 15.8 µM] | activity change, negative = cytotoxic [11] 0.554% [at 15.8 µM] | activity change, negative = cytotoxicity [12] -0.0547% [at 15.8 µM] | activity change, negative = cytotoxicity [13] 3.79% [at 15.8 µM] | activity change [14] 0.839% [at 15.8 µM, active compounds read high] | activity change, negative = cytotoxicity [15] 1.94% [at 15.8 µM] | cytotoxicity increase [16] -2.69% [at 15.8 µM] | activity change, negative = cytotoxicity [17] -14.1% [at 19 µM] | viability change, negative = cytotoxic [18] -9.45% [at 19 µM] | activity, negative = inhibition [19] -3.08% [at 19 µM] | activity change, negative = inhibition [20] 2.76% [at 19 µM]

c1ccc(-c2ccccc2-c2ccccc2)cc1
inactive: Potency [1] | Potency [2] | Potency [3] | Potency [4] | Potency [5] | Potency [6] | Potency [7] | Potency [8] | Potency [9] | Potency [10] | Potency [11] | Potency [12] | Potency [13] | Potency [14] | Potency [15] | Potency [16] | Potency [17] | Potency [18]

COc1cc(C(C)C)ccc1C
inactive: activity change [1] -1.5% [at 15.8 µM, active compounds read high] | cytotoxicity increase [2] -12.9% [at 15.8 µM] | activity change, negative = cytotoxic [3] 7.91% [at 15.8 µM] | cytotoxicity [4] -14.9% [at 15.8 µM] | cytotoxicity increase [5] -18.2% [at 15.8 µM] | activity change, negative = cytotoxicity [6] 6.56% [at 15.8 µM] | cytotoxicity increase [7] -4.81% [at 15.8 µM] | cytotoxicity [8] -8.39% [at 15.8 µM] | cytotoxicity increase [9] -14.3% [at 15.8 µM] | cytotoxicity increase [10] -0.16% [at 15.8 µM] | activity change, negative = cytotoxic [11] -0.349% [at 15.8 µM] | activity change, negative = cytotoxicity [12] 0.818% [at 15.8 µM] | activity change, negative = cytotoxicity [13] 1.54% [at 15.8 µM] | activity change [14] -2.08% [at 15.8 µM, active compounds read high] | activity change, negative = cytotoxicity [15] -5.12% [at 15.8 µM] | cytotoxicity increase [16] -11.9% [at 15.8 µM] | activity change, negative = cytotoxicity [17] -2.73% [at 19 µM] | viability change, negative = cytotoxic [18] 0.996% [at 19 µM] | activity, negative = inhibition [19] -0.285% [at 19 µM]
